Chronic BCR inh: blocks chronic active B-cell receptor signaling. AID 493014. ABC-DLBCL IkBa-CBG/CBR reporter, luminescence ratio, 4 h. Potency, µM (series often up to 46.1 µM), actives largely listed as inhibitors. 0.05% of 340,000 active; active = well fitted inhibition curve with a large enough effect in the signal ratio, with a control signal flat, not every such curve was filed as active; inconclusive = small, poorly fitted or top-dose-only effect, or effect the other way, or a change in a side signal; the % refers to the signal ratio
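TMD8 ABC-DLBCL cells carrying doxycycline-inducible green luciferase fused to IkappaBalpha plus unfused red luciferase were exposed to compounds (up to 46 uM) for 4 hrs at 37C. Activity came from the overlap-corrected green/red luminescence ratio.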
GLS inh: inhibitors of human glutaminase (GLS). O94925. GLS enzymatic activity, qHTS titration. Potency, µM (highest dose often 45.5 µM), hits mostly inhibitors. 0.21% of 410,000 active. AID 624170
Target sequence (O94925 whole entry, looked up): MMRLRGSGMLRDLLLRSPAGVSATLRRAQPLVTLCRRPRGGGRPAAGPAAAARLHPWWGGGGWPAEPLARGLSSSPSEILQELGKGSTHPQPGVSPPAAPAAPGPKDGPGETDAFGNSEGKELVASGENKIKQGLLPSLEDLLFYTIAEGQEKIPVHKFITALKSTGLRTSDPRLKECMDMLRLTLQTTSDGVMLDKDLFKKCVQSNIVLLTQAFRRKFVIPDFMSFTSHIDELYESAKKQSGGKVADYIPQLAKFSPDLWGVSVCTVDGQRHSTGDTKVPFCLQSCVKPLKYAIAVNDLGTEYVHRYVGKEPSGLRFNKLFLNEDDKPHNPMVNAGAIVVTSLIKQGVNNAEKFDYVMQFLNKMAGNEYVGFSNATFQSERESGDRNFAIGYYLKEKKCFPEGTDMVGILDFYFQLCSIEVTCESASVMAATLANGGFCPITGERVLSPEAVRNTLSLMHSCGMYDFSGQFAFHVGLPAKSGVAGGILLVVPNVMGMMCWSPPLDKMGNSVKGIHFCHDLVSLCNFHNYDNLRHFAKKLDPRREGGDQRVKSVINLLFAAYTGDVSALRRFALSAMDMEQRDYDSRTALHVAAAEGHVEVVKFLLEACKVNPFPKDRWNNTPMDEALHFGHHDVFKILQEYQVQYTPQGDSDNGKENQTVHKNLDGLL
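Human kidney-isoform GLS in 45 mM KH2PO4 pH 8.2, 0.02% Tween-20, with compound, started with 1mM L-Glutamine (added stock). Glutamate oxidase/HRP/Amplex red coupled fluorescence read at start and after 30 min at RT.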
Tb PGK inh: blocks T. brucei phosphoglycerate kinase | 0.043% of 380,000 active | AID 602233 | Potency, µM (highest dose often 57.5 µM), most hits filed as inhibitors | P07378 | PGK/GAPDH coupled, Kinase-Glo luminescence, 60 min; note: nearly all actives have a fitted effect of over 60% in size
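Luminescent ATP detection (Kinase-Glo Plus) follows a 60-minute room-temperature incubation, with wells lacking PGK as controls. Buffer: 100 mM TEA (pH 7.6), 5 mM MgCl2, 0.01% Tween-20. Coupling enzyme GAPDH (100 nM final) supplies unstable 1,3-BPG in-well.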
B2AR arrestin: agonists driving beta-arrestin recruitment to human beta2-adrenergic receptor | beta-arrestin recruitment to beta2AR, cell-based reporter | 0.02% of 330,000 active | AID 492947 | Potency, µM (series often up to 46.1 µM), usual class: activators; note: nearly all actives have a fitted effect of over 65% in size
Tb PFK inh-1: T. brucei PFK enzyme inhibition | Potency, µM (highest dose often 57.5 µM), actives largely listed as inhibitors | 0.17% of 330,000 active | O15648 | AID 485367 | T. brucei PFK, ADP-Glo luminescence; note: nearly all actives have a fitted effect of over 60% in size
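ADP-Glo luminescence quantified ADP after 45 min at room temperature, with 1.25 nM T. brucei PFK, 0.1 mM ATP and 0.5 mM fructose-6-phosphate in pH 8.0 TEA buffer. qHTS titrations up to 57 µM; curves classified by quality.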
Pin1 inh: inhibitors of human Pin1; Pin1 FP peptide displacement, HiFluor488, 10 min; AID 504891; 0.009% of 390,000 active; Potency, µM (series often up to 115 µM), hits mostly inhibitors; active = well fitted inhibition curve with a large enough effect in the polarisation, with a control signal flat, not every such curve was filed as active; inconclusive = small, poorly fitted or top-dose-only effect, or effect the other way, or a change in a side signal; inactive = no such curve, though single readings can be large or run the other way; the % refers to the polarisation
TbPFK ATP: orthogonal confirmation of T. brucei phosphofructokinase inhibitors; AID 504636; Tb PFK enzyme, ATP depletion, Kinase-Glo Plus luminescence; Potency, µM (highest dose often 57.5 µM); shares compounds with Tb PFK inh-1; 47% of 1,100 active; calls by dose curve; note: nearly all actives have a fitted effect of over 60% in size
Tb PFK inh-2: validation of T. brucei phosphofructokinase inhibitors; Potency, µM (highest dose often 57.5 µM), actives largely listed as inhibitors; shares compounds with Tb PFK inh-1; purified T. brucei PFK, ADP-Glo luminescence, 45 min; 41% of 1,100 active; note: nearly all actives have a fitted effect of over 60% in size
Hits are given with their value; n = inactive; u = inconclusive; x = no result given. A selection: hits, their analogues and other compounds. The true share with any hit is near 0.42%. Unless noted, calls come from the whole dose curve; as a rule, active = well fitted curve in the direction sought with a large enough effect; inconclusive = small, poorly fitted or top-dose-only effect, or another doubt; inactive = no such curve, though single readings can be large; an effect the other way counts as inactive or inconclusive.

SMILES	Chronic BCR inh	GLS inh	Tb PGK inh	B2AR arrestin	Tb PFK inh-1	Pin1 inh	TbPFK ATP	Tb PFK inh-2
Cc1ccc(C(=O)N2CCCC(CCC(=O)N3CCN(c4ccccn4)CC3)C2)s1 (configuration not stated)	u	n	n	n	n	n	x	x
Cc1cccc(NC(=O)c2cccc(N3C(=O)C4C5C=CC(C6CC56)C4C3=O)c2)c1 (configuration not stated)	u	n	n	n	n	n	x	x
O=C(Nc1ccc(Cc2ccncc2)cc1)c1ccc(Cl)c([N+](=O)[O-])c1	u	n	n	n	21µM	n	21µM	u
O=C(O)CC1S/C(=N/N=C/C=C/c2ccccc2[N+](=O)[O-])NC1=O (configuration not stated)	n	n	n	n	u	n	n	u
O=C(COc1ccc(Cl)cc1)Nc1ccc2[nH]ncc2c1	n	n	n	n	u	n	17µM	24µM
C=CCN1C(=O)c2ccccc2Sc2ccc(C(=O)N3CCC4(CC3)OCCO4)cc21	n	n	n	n	n	n	x	x
COc1cc2c(cc1OC)[C@@]13CCN4CC5=CCOC6CC(=O)N2C1[C@H]6[C@@H]5C[C@@H]43 (some centres not stated)	x	n	x	x	x	x	x	x
Clc1ccc(CNc2cnccn2)cc1Cl	u	n	n	n	6.7µM	n	5.4µM	9.5µM
COc1ccc(C(=O)NCc2ccc(Cl)c(Cl)c2)cc1OC	n	n	n	n	13µM	n	8.5µM	27µM
O=C(CCC(=O)N1CCN(c2cccc(Cl)c2)CC1)c1cccs1	n	n	n	n	u	n	u	u
O=C1C(=O)c2ccccc2-c2ccccc21	u	n	u	n	n	x	x	x
COc1ccc(C(CNC(=O)Cc2ccc(Cl)c(Cl)c2)N(C)C)cc1 (configuration not stated)	n	n	n	n	n	n	x	x
C=C1CCN([C@@H](CC(C)C)C(=O)Nc2ccc(OC)cc2)S(=O)(=O)c2ccccc21	x	n	n	x	x	n	x	x
CC(C)[C@@]1(NC(=O)[C@H]2C[C@H]3c4cccc5[nH]cc(c45)C[C@@H]3N(C)C2)O[C@]2(O)[C@H]3CCCN3C(=O)CN2C1=O (tested in a mixture with another compound)	x	n	x	x	x	x	x	x
O=C1Nc2ccccc2C(=O)C1(Cl)Cc1ccccc1 (configuration not stated)	n	u	n	n	u	n	11µM	13µM
c1ccc2sc(NC3=NCCN3)nc2c1	n	n	n	n	n	n	x	x
O=C1NC(=O)C(=Cc2ccc(-c3ccc(Cl)cc3)o2)C(=O)N1	u	n	n	n	n	n	x	x
CCCN(CCC)C(=O)Cc1c(-c2ccc(Cl)cc2)nc2ccc(Cl)cn12	x	n	x	x	x	x	x	x
O=C1NC(c2ccc(Cl)c([N+](=O)[O-])c2)Nc2ccccc21 (configuration not stated)	n	n	n	n	21µM	n	24µM	13µM
Cc1cccc(C)c1NCc1n[nH]c(=S)n1-c1ccccc1	u	n	n	n	u	n	3µM	7.6µM
Cc1ccc(C(=O)NCc2ccc(Cl)c(Cl)c2)o1	n	n	n	n	11µM	n	6.7µM	24µM
Nc1nc(O)c(-c2ccccc2)o1	x	n	x	x	x	x	x	x
COc1ccc2c(C(=O)c3ccc(Cl)cc3)c(C)n(CC(=O)O)c2c1	x	n	x	x	x	x	x	x
Nc1nc(SCCC(F)=C(F)F)n[nH]1	n	n	n	n	n	n	x	x
CC1=C(C(=O)O)N2C(=O)[C@@H](NC(=O)CCCC(=O)O)[C@H]2SC1	n	n	n	n	n	n	x	x
SMILES	Chronic BCR inh	GLS inh	Tb PGK inh	B2AR arrestin	Tb PFK inh-1	Pin1 inh	TbPFK ATP	Tb PFK inh-2
C[C@]12CC[C@H]3[C@@H](CC[C@@]45O[C@@H]4C(=O)C(C#N)C[C@]35C)[C@@H]1CC[C@@H]2O (some centres not stated)	x	n	x	x	x	x	x	x
COc1ccc(Nc2nc(C)cc(=O)[nH]2)cc1	n	n	n	n	12µM	n	13µM	24µM
CCOC(=O)N1CCC(NC(=O)CCC(=O)N2CCOc3ccc(Cl)cc32)CC1	n	n	n	n	u	n	u	n
O=C(NNC(=O)c1ccncc1)Nc1ccc([N+](=O)[O-])cc1	u	n	n	n	u	n	u	u
C[C@]12CC[C@@H]3c4cc(O)c(O)cc4CC[C@H]3[C@@H]1CC[C@@H]2O	u	8.9µM	n	n	u	n	3.4µM	4.8µM
NS(=O)(=O)c1ccc(NC(=O)C2COc3ccccc3O2)cc1 (configuration not stated)	n	n	n	n	21µM	n	6.7µM	30µM
Nc1ccc2c3c(cccc13)-c1ccccc1-2	x	u	n	x	x	x	x	x
Fc1ccc(CNc2ncnc3cc(Cl)ccc23)cc1	n	n	n	n	19µM	n	u	27µM
COc1ccc(C(=O)CN2CCOCC2)cc1F	u	n	n	n	n	u	x	x
Cc1cc(C)n2c(=S)[nH]nc2n1	n	u	n	n	u	n	27µM	u
C=C(C)[C@H]1Cc2c(ccc3c2O[C@@H]2COc4cc(OC)c(OC)cc4[C@@H]2C3=O)O1	x	n	x	x	x	x	x	x
CCOC(=O)NCc1ccc(Cl)c(Cl)c1	n	n	n	n	30µM	n	21µM	u
COc1ccc(C=O)cc1O	n	n	n	n	n	n	x	x
Cc1cc(C)c2c(=O)n(CC(=O)Nc3ccc(Br)c(C)c3)sc2n1	n	n	n	n	13µM	n	2.7µM	3µM
Cn1c(N)c(C(=O)COC(=O)Cc2ccc(Cl)c(Cl)c2)c(=O)n(C)c1=O	n	n	n	n	9.5µM	n	6.7µM	12µM
O=c1c2ccccc2nc(-c2ccccc2)n1-c1cccc(O)c1	n	n	n	n	n	n	x	x
Clc1ccc(COC(Cn2ccnc2)c2ccc(Cl)cc2Cl)cc1 (configuration not stated)	u	n	n	n	n	n	x	x
CCCCNC(=O)Oc1c(Br)cc2sc(=O)oc2c1Br	u	x	x	n	n	x	x	x
Cc1nnc2n1-c1sc(CCc3ccc(CC(C)C)cc3)cc1C(c1ccccc1Cl)=NC2C (configuration not stated)	x	n	x	x	x	x	x	x
O=c1c2ccccc2nc(CNc2ccccc2)n1-c1ccccc1	u	n	n	n	n	u	x	x
Cc1noc(NS(=O)(=O)c2ccc(NC(=O)CCCOc3ccc(Cl)cc3Cl)cc2)c1C	n	n	n	n	n	u	x	x
Cc1cccc([N+](=O)[O-])c1	n	n	n	n	n	n	x	x
O=C(O)c1ccccc1NS(=O)(=O)c1cccc(N=Nc2c(O)[nH]c(=S)[nH]c2=O)c1	n	n	n	n	u	n	x	x
